Screening data from PubChem.
Hits are enriched below; roughly 9.3% of the tested compounds scored in any of these assays.
A340 absorber = compound absorbs light at 340 nm; fold change at 10 µM; 65,000 tested, under 10 active; compound absorbance at 340 nm, fold over control;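 active = at 10 µM dose, initial 340 nm absorbance at least 2 fold that of control wells; inactive = change under 2 fold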;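 also: initial absorbance extrapolated from kinetic A340 decline of NADH oxidation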
Autofluor 339 = intrinsic fluorescence of library compounds, ex339/em460 – biochemical, MLSMR library, data from DPM-DC assay, artefact control, profiling panel. compound autofluorescence, ex339/em460 nm, NADH buffer; active compounds read high; 1 = no-compound wells, NADH background. fluorescence fold increase at 10 µM. 65,000 compounds, 5.5% hits;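 active = at 10 µM, mean starting fluorescence two-fold or more over control wells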;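 also: signal is the first read of a kinetic run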
M1 agonist = activates the M1 muscarinic receptor; CHO-M1 cells, Fluo-4 calcium fluorescence, agonist mode; active compounds read high; B-score at 10 µM; 64,000 compounds, 3% hits;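 active = fluorescence rise, raw or as B-score row- and column-corrected plate score, outside the 99.7% band of its plate's samples, either direction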
Htt clearance = mutant huntingtin protein clearance; HeLa Exon1htt(103Q)mCFP, aggregate imaging; zero = plate's median compound well; AID 853; 47,000 compounds, 0.42% hits; inhibition, % at 1.5 µM;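 active = inhibition of aggregate fluorescence above about 70%, also judged a hit by eye on the cell image, limit read from the data, passing the limit was not always enough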;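 also: cells exposed to compound for three days before fixation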
M1 antag = M1 muscarinic receptor (rat) antagonism; P08482; B-score at 10 µM; CHO-M1 cells, Fluo-4 calcium, ACh EC80 antagonist mode; active compounds read low; 64,000 compounds, 3.4% hits; AID 628;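 active = calcium fluorescence response, raw or row-and-column corrected B-score, differing from the plate sample mean either way at a set confidence level, mostly lower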
Target sequence (P08482 whole entry, looked up): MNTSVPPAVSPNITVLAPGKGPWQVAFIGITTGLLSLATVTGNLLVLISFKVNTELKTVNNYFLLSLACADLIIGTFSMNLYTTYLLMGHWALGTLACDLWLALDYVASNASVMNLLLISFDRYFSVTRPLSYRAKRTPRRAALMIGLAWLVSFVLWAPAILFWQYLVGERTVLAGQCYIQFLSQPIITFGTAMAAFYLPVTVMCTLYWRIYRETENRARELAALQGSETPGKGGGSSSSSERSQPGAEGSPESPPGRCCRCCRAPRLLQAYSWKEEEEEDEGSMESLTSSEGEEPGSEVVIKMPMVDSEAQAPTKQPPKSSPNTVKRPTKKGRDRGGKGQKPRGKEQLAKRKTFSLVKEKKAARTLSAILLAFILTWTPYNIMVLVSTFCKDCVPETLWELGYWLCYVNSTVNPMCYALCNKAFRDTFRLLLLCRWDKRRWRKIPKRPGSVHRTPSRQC
NADH coupling = blocks coupling enzymes of NAD/NADH assays. 65,000 compounds, 0.02% hits. IC50, µM (highest dose often 10 µM), inactives show at the highest dose inhibition. coupled PK/LDH NADH assays, four targets;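 active = single-dose screening hits from any of four coupled enzyme assays that gave an IC50 when retested across doses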;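 also: the DPM-DC format reads NADH fluorescence rather than 340 nm absorbance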
The depositor's hits bear a star; . = no result shown.

SMILES	A340 absorber	Autofluor 339	M1 agonist	Htt clearance	M1 antag	NADH coupling
COCCCNC(=O)c1cc2c(=O)n3cccc(C)c3nc2n(C(C)C)c1=N	1	5.1*	0.53	-14	-0.5	13%
Fc1ccc(Br)cc1C1C=C(c2ccc(Br)s2)Nc2ncnn21 (configuration not stated)	1.1	1.2	20*	.	-0.37	4%
COc1cc(NS(C)(=O)=O)c(OC)cc1NC(=O)c1cccc(F)c1	0.99	1.1	-0.64	.	1.7	8%
CC(=O)Nc1ccc2oc(-c3cc(F)c(F)cc3Cl)nc2c1	1.1	3.8*	-0.21	-48	-0.22	4%
Cc1ccc2nc(-c3ccccc3)c(NC(=O)c3ccco3)n2c1	.	.	.	21	.	.
O=C(OCCNc1ncc(C(F)(F)F)cc1Cl)c1ccc(S(=O)(=O)N2CCOCC2)cc1	1.1	1.1	-0.32	.	0.089	5%
CCOC(=O)c1cnc(SCC(=O)Nc2nc(C)c(C)s2)nc1N	1	1.1	0.016	-3	-0.23	5%
CCC1Cc2c(nc3c4c(nc(N5CCOCC5)c(C#N)c24)NC(C)=N3)O1 (configuration not stated)	0.99	3.3*	1	25	-0.12	3%
COc1ccc(Cn2c(O)cc(=O)[nH]c2=O)cc1	1	1.1	-0.24	-66	0.14	2%
CCOc1nc(-c2ccccc2)ccc1-c1noc(-c2ccco2)n1	1	2.6*	0.14	-5	-1.5	16%
CC(C)CCNC(=O)Cn1c(NCCC(C)C)nc2c1c(=O)n(C)c(=O)n2C	1	1.1	-1.3	9	1.3*	1%
Cc1cc(-c2ccco2)n2c(nc3ccccc32)c1C#N	1.1	1.1	-0.0015	.	0.41	4%
Cc1ccc(S(=O)(=O)N2CCN(C(=O)CN3CCCCC3)C2)cc1	.	.	.	-13	.	.
CCOC(=O)C1CCCN(c2cc(=O)n(Cc3ccc(F)cc3)c(=O)[nH]2)C1 (configuration not stated)	0.96	1	3	6	0.11	6%
COc1cc2[nH]c(=O)n(CCC(=O)NC3CCCC3)c(=O)c2cc1OC	1.1	2*	0.0037	.	-0.56	5%
Cc1nc2ccc(N)cc2c(=O)n1Cc1ccc(Cl)cc1	1.1	3.7*	-0.12	28	-1.1	14%
CCOC(=O)C1CCCN(S(=O)(=O)c2cccc3cccnc23)C1 (configuration not stated)	1	1.1	0.67	-4	-1.9	3%
C=CCn1c(-c2cccs2)nc2ccccc21	1	3.1*	-0.26	16	0.34	8%
Cc1ccc2nc(NCCO)nc(-c3ccccc3)c2c1	1	5*	-0.16	.	-0.96	17%
CCc1c(C)c2ccc(OCC(=O)N(C)C)c(C)c2oc1=O	1.1	3.5*	0.57	.	-0.55	10%
CCOC(=O)CSc1nc(C)c2cc(OC)ccc2n1	1.1	3.7*	1.8	.	0.48	0%
COc1ccc(NC(=O)c2oc3ccccc3c2NC(=O)c2ccc(OC)c(OC)c2)c(OC)c1	1.1	5*	-0.073	.	-0.21	7%
COc1ccc2ccccc2c1CN1CCN(C)CC1	1	0.94	-1.9	.	-0.36	2%
CCOC(=O)Cc1csc(NS(=O)(=O)Cc2ccccc2)n1	1	1.1	-0.25	.	2.6*	5%
COc1ccc(CCn2c(=S)[nH]c3cc(C(=O)NCc4ccco4)ccc3c2=O)cc1OC	1.1	1.3	3*	0	-0.49	4%
SMILES	A340 absorber	Autofluor 339	M1 agonist	Htt clearance	M1 antag	NADH coupling
O=C1c2ccccc2N2C(=O)c3ccccc3C2N1O (configuration not stated)	0.99	1.1	-1.7	-48	-0.3	4%
COc1ccc(-c2cc(C(F)(F)F)nc(SCC(=O)N3CCOCC3)n2)cc1OC	1.2	2.4*	1.9	24	-0.75	14%
CC(C)Cn1cc(C(=O)N2CCN(c3ccccn3)CC2)c2c3ccccc3n(C)c2c1=O	1	2.1*	2.1	-25	-0.48	5%
O=C(CCN1CCN(c2ccc(Cl)cc2)CC1)Nc1ccccc1F	0.98	1.1	0.03	20	2.1*	4%
CCCCn1c(CN2CCN(c3cccc(Cl)c3)CC2)nc2c1c(=O)n(C)c(=O)n2C	0.98	1	0.019	.	-0.44	4%
COCCNC(=O)C(c1ccc(C)o1)N(C(=O)c1snc(C(N)=O)c1N)c1cccc(C)c1 (configuration not stated)	1	2.5*	0.16	.	-0.066	15%
Cc1c(C(=O)N2CCCCC2)sc(NC(=O)C23CC4CC(CC(C4)C2)C3)c1C#N	.	.	.	38	.	.
Cc1ccc(SCC(=O)NCCSC(C)(C)C)cc1	.	.	.	-3	.	.
C/C(=C1/SC(N2CCCC2)=NC1=O)c1ccc(Br)cc1	1.1	1	0.71	16	0.24	7%
CCCCN(CCCC)CCn1cnc2c([nH]c3ccc(OC)cc32)c1=O	1	2.3*	0.51	-146	0.12	2%
OC1CN=C2CCCc3c2n(c2ccc(Cl)cc32)C1 (configuration not stated)	1.4	3.8*	-0.053	-19	0.41	9%
N#CC1=C(N)n2c(s/c(=C\c3ccco3)c2=O)=C(C#N)C1c1ccco1 (configuration not stated)	1	1.1	0.018	51	0.82	3%
CCC(Sc1nncn1C)C(=O)Nc1ccccc1OC (configuration not stated)	1	1.1	1.1	28	-0.2	6%
COc1ccc(NC(=O)c2cccc(Cn3cc(Br)cn3)c2)cn1	1.1	1.1	0.33	4	-1.4	1%
CCOC(=O)N1CCN(c2c(NCC3CCN(Cc4cccc(C)c4)CC3)c(=O)c2=O)CC1	0.99	1.1	0.12	.	-0.34	2%
CCN(CC)CC(C)OC(=O)COc1ccc(OC)cc1 (configuration not stated)	.	.	.	55	.	.
CCC(C)c1ccc2oc(-c3ccc(NC(=O)c4ncn[nH]4)cc3)nc2c1 (configuration not stated)	1.2	3.6*	0.53	.	-0.49	6%
COCCN1CCn2c(nc3cc(NC(=O)c4ccc(OC)cc4)ccc32)C1	1	1.6	0.0044	.	0.0064	8%
Cc1c(NC(=O)COC(=O)c2cc3c4ccccc4n(C)c3s2)c(=O)n(-c2ccccc2)n1C	1.2	3.2*	0.39	.	1.1	11%
O=C(CN(Cc1ccccc1)S(=O)(=O)c1ccc(F)cc1)NCCC1=CCCCC1	.	.	.	76*	.	.
CCOC(=O)c1sc2nc(NC(=O)C3CC3)sc2c1C	1.1	2*	1.9	0	1.3	8%
COC(=O)C1(c2ccccc2)NC(c2cccs2)C2C(=O)N(c3ccccc3)C(=O)C21 (configuration not stated)	.	.	.	22	.	.
Cc1cccc(N2CCN(C(=O)CCCSc3nc4ccccc4[nH]3)CC2)c1C	.	.	.	40	.	.
COCc1cc(C)nc(N2CCCCC2)c1C#N	.	.	.	13	.	.
CCN1C(=O)c2cccc3c(S(=O)(=O)NCCCN4CCOCC4)ccc1c23	1.1	3.9*	0.0077	58	0.067	15%
SMILES	A340 absorber	Autofluor 339	M1 agonist	Htt clearance	M1 antag	NADH coupling
COc1ccc(/C=N/n2cnnc2SCc2ccccc2)cc1	1.1	1.1	-0.4	2	-0.59	3%
CC1(c2ccccc2)NC(=O)N(CC(=O)Nc2cccc(C#N)c2)C1=O (configuration not stated)	1	1.3	0.32	.	0.2	16%
CC1CN(c2ccc(Oc3ccccc3)cc2)c2nc3c(c(=O)n(CC(N)=O)c(=O)n3C)n2C1 (configuration not stated)	1	1.1	0.19	.	-0.13	2%
COc1ccc(CCN2CC(C#N)=C3c4cc(OC)c(OC)cc4CCN3C2)cc1OC	1.1	1.1	2.2	-1	-0.49	8%
Brc1c(CSc2nncn2-c2ccccc2)nc2ncccn12	1.1	4*	-0.0068	43	0.98	0%
COc1ccc(-c2c3c(nc4sc(C(=O)Nc5cc(C)on5)c(N)c24)CCC3)cc1	1	2.6*	-0.13	-22	0.82	16%
CCOc1ccc2nc(-c3ccccc3)[nH]c2c1	0.99	4*	0.015	48	0.085	7%
